The list is not random: actives were taken first. Their share in the collection is about 5.9%.
KB-V1 cytotox: KB-V1 MDR subline cytotoxicity; KB-V1 MDR cells viability, CellTiter-Glo, 72 h; 400,000 tested, 3.4% active; Potency, µM (highest dose often 46.1 µM), most hits filed as cytotoxic; further: nearly all actives have a fitted effect of over 60% in size
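Cells of the MDR subline KB-V1 are plated, dosed with compound at multiple concentrations, and incubated 72 h at 37 degrees C; CellTiter-Glo is then added and luminescence read after 10 min.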
TGFb SMAD3 inh: TGF-b pathway inhibition | 410,000 tested, 1.2% active | Potency, µM (doses to about 46.1 µM), usual class: inhibitors | HepG2 CAGA-GFP TGF-b/SMAD3 reporter, GFP fluorescence, 18 h; TGF-beta stimulated, 500 pg/mL final; further: nearly all actives have a fitted effect of over 65% in size
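Cell-based qHTS in HEPG2 carrying a CAGA-GFP Smad reporter; compounds added before 500 pg/mL final TGF-beta, 18 h incubation at 37 degrees C, GFP fluorescence quantified per cell by imaging cytometry.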
ATXN2 expr inh: inhibitors of ATXN2 expression | HEK-293 ATXN2-luciferase reporter, luminescence, 24 h | 360,000 tested, 0.72% active | Potency, µM (doses to about 57 µM), hits mostly inhibitors | AID 1745845; further: nearly all actives have a fitted effect of over 55% in size
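qHTS (up to 57 uM final) was run with 24 h compound exposure of reporter cells at 37 °C. Each well was multiplexed: SteadyGlo luminescence measured ATXN2-luciferase expression after a fluorogenic Gly-Phe-AFC viability readout (25 uM final).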
S2 tox: reduces viability in counter-screen for ATXN expression inhibitors | S2 cells (HEK-293 line with an ATXN2-luciferase reporter) viability, CellTiter-Fluor protease fluorescence, 24 h | Potency, µM (highest dose often 56.7 µM), hits mostly cytotoxic | 400,000 tested, 0.49% active; further: nearly all actives have a fitted effect of over 40% in size
KB-3-1 cytotox: KB-3-1 parental cell cytotoxicity; AID 1347075; KB-3-1 viability, CellTiter-Glo ATP luminescence, 72 h; Potency, µM (titrated, usually from 46.1 µM), actives largely listed as cytotoxic; 400,000 tested, 1.4% active; further: nearly all actives have a fitted effect of over 60% in size
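Luminescent ATP read-out (CellTiter-Glo) measures survival of drug-naive KB-3-1 cells after 72 h compound exposure at 37 °C. Titration series was screened from lowest to highest concentration, with DMSO vehicle plates as background controls.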
HepG2 viability: HepG2 cytotoxicity, counter-screen for TGF-b inhibitors; HepG2 CAGA-GFP viability, ATP luminescence, 18 h; Potency, µM (top dose mostly 46.1 µM), hits mostly cytotoxic; 410,000 tested, 0.76% active; AID 588856
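HepG2 CAGA-GFP cells (1000/well, DMEM with 1% FBS) received compound, then TGF-beta at 500 pg/mL final, and were incubated 18 hours at 37 degrees C. Viability was read by CellTiter-Glo luminescence. Media-only wells were set as complete cell-killing and DMSO as no toxicity.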
Of the large screens only hits and unclear results are named; the others gave an inactive call; ! = not confirmed by another sample. The call rests on the fitted dose curve; in most records, active means well fitted curve in the direction sought with a large enough effect; inconclusive means small, poorly fitted or top-dose-only effect, or another doubt; inactive means no such curve, though single readings can be large; an effect the other way counts as inactive or inconclusive.

Brc1ccc(CSc2ccc3nnc(-c4ccccn4)n3n2)cc1	KB-V1 cytotox 15µM
CCOC(=O)c1ccc(-c2c(-c3ccc(OC)cc3)oc(=O)c3cc(OC)c(OC)cc23)cc1F	none
CC(C(=O)Nc1ccc(C(F)(F)F)cc1)N(C)CC(=O)N1CCN(Cc2ccccc2)CC1 (stereo not given)	KB-V1 cytotox inconclusive, TGFb SMAD3 inh inconclusive
COC(=O)CC1(c2cccc3ccccc23)C(=O)c2ccccc2C1=O	S2 tox inconclusive
O=C(CCl)N(Cc1cc(=O)[nH]c2ccccc12)c1ccccc1	TGFb SMAD3 inh 11.2µM, S2 tox inconclusive (no result: ATXN2 expr inh)
NC(=O)c1cccc(Nc2nc(C(N)Cc3ccc(C(F)(F)F)cc3)cs2)n1 (stereo not given)	TGFb SMAD3 inh inconclusive, ATXN2 expr inh 28µM, S2 tox inconclusive, KB-3-1 cytotox inconclusive
CSc1nc2ccccc2cc1/C=C(\C#N)c1cccc(Cl)c1	KB-V1 cytotox inconclusive, KB-3-1 cytotox 21µM
CCOC(=O)/C(=N\Nc1ccccc1Cl)N1CCN(Cc2ccccc2)CC1	KB-V1 cytotox 3.7µM
Cc1ccc2[nH]c(=O)c(CN(Cc3ccccc3)Cc3nnnn3C3CCCC3)cc2c1	KB-V1 cytotox 23.1µM
Cc1ccc(NS(=O)(=O)c2cc(C(=O)O)ccc2Cl)cc1	KB-V1 cytotox inconclusive
CN(CC1CCCO1)S(=O)(=O)c1ccc(C(=O)Nc2nccs2)cc1 (stereo not given)	KB-V1 cytotox 18µM (no result: ATXN2 expr inh)
CCOCCCNC(=O)c1ccc2c(=O)n(CCc3ccccc3)c(=O)[nH]c2c1	none
COc1cc(C2C(C(=O)Nc3ccccc3C)=C(C)Nc3nc(SCc4cc(C)ccc4C)nn32)ccc1O (stereo not given)	TGFb SMAD3 inh 10µM, HepG2 viability 7.08µM (no result: KB-V1 cytotox, ATXN2 expr inh, S2 tox, KB-3-1 cytotox)
CCN1C(=O)CC(c2ccccc2)N(C2CCCC2)c2nc(Nc3ccc(C(=O)NC4CCN(C)CC4)cc3OC)ncc21 (stereo not given)	KB-V1 cytotox inconclusive, TGFb SMAD3 inh inconclusive, ATXN2 expr inh inconclusive, KB-3-1 cytotox 18µM, HepG2 viability 13µM (no result: S2 tox)
O=C(c1ccccc1)N1N=C(c2ccccc2)CC1c1ccccc1O (stereo not given)	TGFb SMAD3 inh inconclusive
O=C1CCCc2cc(S(=O)(=O)N3CCCC(C(=O)Nc4ccc(F)c(Cl)c4)C3)ccc2N1 (stereo not given)	KB-V1 cytotox inconclusive, ATXN2 expr inh inconclusive, S2 tox inconclusive, KB-3-1 cytotox inconclusive
COC(=O)C1CCN(C(=O)c2ccc(Cl)c(S(=O)(=O)NCc3cccnc3)c2)CC1	none
COc1ccccc1NC(=O)C1CCN(c2cnccn2)CC1	none
COc1ccc(NS(=O)(=O)c2ccc(NC(=O)C3CCCO3)cc2)cc1 (stereo not given)	none
COC(=O)c1cc2sc(C)cc2n1CC(=O)Nc1ccc(C)c(C)c1	none
CCOc1ccc(C2CC(=O)c3c([nH]c(C(=O)OC4CCCCCC4)c3C)C2)cc1 (stereo not given)	none
CCCCn1c(=O)nc2n(-c3ccc(Br)cc3)c3ccccc3cc-2c1=O	none
Cc1ccc(S(=O)(=O)N2CCCOC2CNC(=O)C(=O)NCCN2CCOCC2)cc1 (stereo not given)	none
Cc1ccc(N(CC(=O)Nc2ccc(Cl)cc2)S(=O)(=O)c2cccc3nonc23)cc1	KB-V1 cytotox inconclusive, TGFb SMAD3 inh inconclusive
O=C(CSCc1cccc(F)c1)N1CCN(c2ccccc2)CC1	KB-V1 cytotox 21µM
N#Cc1c(-c2ccccc2)c(-c2ccccc2)nn(CC(=O)NNC(=O)Nc2ccc(Cl)cc2)c1=O	TGFb SMAD3 inh inconclusive, S2 tox inconclusive, KB-3-1 cytotox 18.4µM
NC(=O)c1sc2nc(-c3ccccc3)ccc2c1N	KB-V1 cytotox 5.8µM, KB-3-1 cytotox inconclusive (no result: ATXN2 expr inh, S2 tox)
CCOc1ccc(N(CC(=O)Nc2ccc(C)c(C)c2)S(=O)(=O)c2c(C)noc2C)cc1	KB-V1 cytotox inconclusive, TGFb SMAD3 inh inconclusive, KB-3-1 cytotox inconclusive
COc1ccc(NC(=O)c2nc[nH]c2C(=O)Nc2ccccc2C)cc1	KB-V1 cytotox inconclusive, KB-3-1 cytotox 5.8µM
COc1ccc(NC(=O)CN(C)C(=O)CC2CCCC2)cc1	none
CSc1nc2c([nH]1)c(=S)n(C)c(=O)n2C	TGFb SMAD3 inh 12.6µM
Cc1ccc(S(=O)(=O)N(C)Cc2ccc(C(=O)NN=C3C4CC5CC(C4)CC3C5)cc2)cc1	none
CC#CC[N+](C)(C)CCCCCCCCCC	ATXN2 expr inh inconclusive, KB-3-1 cytotox 5.8µM
Cc1ccc(C(=O)Nc2cnc3ccccc3c2)cc1	KB-V1 cytotox inconclusive, ATXN2 expr inh 2.2µM
CNc1nc(Nc2ccc(Br)cc2)nc(N)c1[N+](=O)[O-]	KB-V1 cytotox inconclusive, KB-3-1 cytotox 0.73µM
Cc1ccc2c(c1)N(C)/C(=C/c1cccc[n+]1CCO)S2	KB-3-1 cytotox 1.8µM
O=C(C1CC1)N1CCC(c2nc(-c3ccc(S(=O)(=O)N4CCCC4)cc3)no2)CC1	KB-V1 cytotox inconclusive, TGFb SMAD3 inh inconclusive
O=c1[nH]c2cc3c(cc2cc1CN(Cc1nnnn1C1CCCC1)C1CCCC1)OCCO3	KB-3-1 cytotox 23.1µM
CC(C(=O)Nc1ccccc1C(F)(F)F)n1nc(-c2ccccc2)c2c(c1=O)CCCC2 (stereo not given)	TGFb SMAD3 inh inconclusive, ATXN2 expr inh inconclusive, S2 tox inconclusive, KB-3-1 cytotox inconclusive
CC(=O)C1=CCC(c2ccccc2)N(S(=O)(=O)c2cccc(C)c2)C1 (stereo not given)	TGFb SMAD3 inh inconclusive
CCCn1nnc(NC(=O)C(c2ccccc2)c2ccccc2)n1	KB-V1 cytotox 18.4µM
O=C(c1cc(-c2ccccc2)nn1-c1ccccc1)N1CCN(S(=O)(=O)c2ccc(F)cc2)CC1	KB-V1 cytotox inconclusive
COc1cc(/C=C2\CC(C(C)(C)C)C/C(=C\c3cc(OC)c(OC)c(OC)c3)C2=O)cc(OC)c1OC (stereo not given)	TGFb SMAD3 inh 11µM, ATXN2 expr inh inconclusive, S2 tox inconclusive, KB-3-1 cytotox 8.2µM
Cc1ccccc1/C=N/Nc1ccnc2cc(Cl)ccc12	KB-V1 cytotox 16µM, TGFb SMAD3 inh 10µM, ATXN2 expr inh 22µM, KB-3-1 cytotox inconclusive (no result: S2 tox)
COC(=O)c1sccc1S(=O)(=O)N(CC(=O)NCc1ccccc1)c1ccc(C)c(C)c1	none
COc1ccc(/C=C/C(=O)N2CCN(c3ccccc3)CC2)cc1S(=O)(=O)N1CCOCC1	KB-V1 cytotox 7.3µM, S2 tox inconclusive
COc1ccc(C(=O)Nc2ccccc2C(=O)NCc2cccnc2)cc1OC	S2 tox inconclusive (no result: KB-V1 cytotox, KB-3-1 cytotox)
CCC(=O)N1CCc2cc(Br)cc(S(=O)(=O)N3CCCCCC3)c21	KB-V1 cytotox inconclusive
CCOC(=O)c1cnc(SCCc2ccccc2)nc1N	KB-V1 cytotox 23µM
COc1cc(=O)n2c(c1C(=O)NC(C)c1ccco1)CCN(Cc1ccccc1C(F)(F)F)CC2 (stereo not given)	none (no result: KB-V1 cytotox, TGFb SMAD3 inh, ATXN2 expr inh, KB-3-1 cytotox, HepG2 viability)
C[C@@H]1CN([C@H](C)CO)C(=O)c2c(c3ccccc3n2C)-c2ccccc2CO[C@H]1CN(C)C(=O)c1cc(Cl)cc(Cl)c1	none
O=C(Nc1ccn(Cc2ccccc2)n1)c1cccc(Cn2cc([N+](=O)[O-])cn2)c1	KB-3-1 cytotox inconclusive
O=C1c2oc3ccc(F)cc3c(=O)c2C(c2cccc([N+](=O)[O-])c2)N1CCCN1CCOCC1 (stereo not given)	none
CN(C)CCCNc1nc(-c2ccccc2)nc2ccccc12	ATXN2 expr inh inconclusive

From PubChem
